SMN2 splice up: enhancers of SMN2 splice variant expression | 2.8% of 210,000 active | Potency, µM (top dose mostly 46.1 µM), inactives show top-dose activity change, positive = activation, usual class: activators | HEK293 SMN2-luciferase splicing reporter, luminescence, 30-36 h | AID 1458; further: % of control where 0% means no effect; nearly all actives have a fitted effect of over 55% in size
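HEK293 cells carry an SMN2 […]–luciferase reporter in which exon 7 inclusion puts luciferase in frame. Cells were plated 10-12 h before compound addition, then incubated 30-36 h at 37C. ONE-Glo luminescence was read; sodium butyrate at 4.5 mM final served as control.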
Rab9 promoter act: activators of Rab9 promoter. Huh7 Rab9 promoter-luciferase reporter, luminescence, 24 h. Potency, µM (highest dose often 9.22 µM), for inactives: top-dose activation, negative = inhibition, most hits filed as activators. 2.8% of 320,000 active; further: % of control where 0% means no effect; nearly all actives have a fitted effect of over 60% in size
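Rab9 promoter-driven luciferase in stably transfected Huh7 cells; 1500 cells/well rested 2 h, exposed to compound in DMSO for 24 h at 37 °C, 5% CO2. Luminescence read 10 min after adding luciferase reagent at ambient temperature.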
NPC1 prom act: NPC1 promoter activation; Potency, µM (highest dose often 9.22 µM), without a hit: at the top dose activation, actives largely listed as activators; 2.4% of 320,000 active; Huh7 NPC1 promoter luciferase reporter, 24 h; further: % of control where 0% means no effect; nearly all actives have a fitted effect of over 60% in size
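In 1536-well qHTS, Huh7 cells harboring an NPC1 promoter–luciferase construct received compound for 24 h; activation was quantified by luminescence following luciferase reagent addition.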
ELG1 genotoxic: induces genotoxicity in HEK293T cells with luciferase-tagged ELG1 | Potency, µM (highest dose often 46 µM), for the others: at the top dose activity change, positive = activation, most hits filed as activators | 1.3% of 330,000 active | HEK293T ELG1-luciferase reporter, luminescence, 16 h; further: % of control where 0% means no effect; nearly all actives have a fitted effect of over 60% in size
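Cells (2,000/well) expressing the ELG1-luciferase fusion are dosed by pin tool and kept 16 hr at 37 °C, 5% CO2. Signal comes from ONE-Glo luciferase reagent after 30 min at room temperature.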
FLuc counter: firefly luciferase modulation, counter-screen for miR-21 project. P08659. purified FLuc, Km substrates, luminescence inhibition. Potency, µM (doses to about 57.5 µM), without a hit: top-dose activity change, negative = inhibition, usual class: inhibitors. 6.9% of 360,000 active;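 further: plate controls were vehicle for no effect and reference inhibitor for full effect; nearly all actives have a fitted effect of over 55% in size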
Target sequence (P08659 whole entry, looked up): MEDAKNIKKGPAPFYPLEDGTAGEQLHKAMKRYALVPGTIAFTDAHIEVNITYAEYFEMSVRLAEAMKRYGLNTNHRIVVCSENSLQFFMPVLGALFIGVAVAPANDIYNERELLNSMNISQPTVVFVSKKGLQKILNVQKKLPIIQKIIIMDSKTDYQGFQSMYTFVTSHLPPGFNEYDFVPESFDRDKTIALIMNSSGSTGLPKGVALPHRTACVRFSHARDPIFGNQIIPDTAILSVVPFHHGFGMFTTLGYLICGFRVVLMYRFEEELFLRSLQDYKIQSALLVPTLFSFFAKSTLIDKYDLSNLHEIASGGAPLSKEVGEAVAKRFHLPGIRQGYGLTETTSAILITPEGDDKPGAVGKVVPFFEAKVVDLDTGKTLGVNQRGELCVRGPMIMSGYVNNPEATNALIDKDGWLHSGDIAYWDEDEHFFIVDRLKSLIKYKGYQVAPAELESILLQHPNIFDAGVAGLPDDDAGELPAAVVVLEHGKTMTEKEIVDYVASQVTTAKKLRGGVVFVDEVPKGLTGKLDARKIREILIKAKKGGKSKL
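Purified P. pyralis luciferase (10nM final) with 10uM D-luciferin and 10uM ATP (Km levels) in 50mM Tris acetate pH 7.5, 10mM Mg acetate, 0.01% Tween-20, 0.05% BSA; qHTS 6-point titration, ~60 µM downward; luminescence read.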
* marks the source's active call; other numbers are inactive results; ? = inconclusive; / = no result given; [ ] = another dose, or the depositor's remark. This is a sample that favours compounds with a hit; in the whole collection about 7.4% have one here. The call rests on the fitted dose curve; in most records, active means well fitted curve in the direction sought with a large enough effect; inconclusive means small, poorly fitted or top-dose-only effect, or another doubt; inactive means no such curve, though single readings can be large; an effect the other way counts as inactive or inconclusive. Potency means the concentration at half of the fitted maximal effect.

SMILES	SMN2 splice up	Rab9 promoter act	NPC1 prom act	ELG1 genotoxic	FLuc counter
Cc1cc(C(=O)OCC(=O)N2CCN(C(=O)c3ccco3)CC2)c(C)n1-c1ccc(F)cc1	-23%	-24%	-7%	-2%	-2%
CCCOc1ncnc2c1sc1nc3c(cc12)COC(C)(C)C3	/	?	30%	?	?
COc1ccc(CNC(=O)c2cnc3sc(N4CCC(C)CC4)nn3c2=O)c(OC)c1	/	/	/	/	2%
O=C(NCC1CCN(Cc2ccc(F)cc2)CC1)c1cc2ccc3cccnc3c2[nH]1	/	/	/	/	-5%
N#C/C(=C\c1cccnc1)c1nc2c(s1)CCCC2	13µM*	4µM*	3.5µM*	16µM*	12µM*
O=C(Nc1ccc(Cl)cc1)Nc1ccccc1C(=O)NCc1ccco1	13%	7%	5%	18%	19µM*
CCOc1ccc(NC(=O)Nc2ccc3c(c2)nc(C)n3C)cc1	/	13%	2%	5%	?
CCOc1ccccc1Nc1nc(N)nc(CSc2nncn2C)n1	0%	-5%	-2%	-1%	4%
CCc1cc2c(=O)c(-c3ccc4c(c3)OCCO4)coc2c(CN2CCCCC2C)c1O (stereo not drawn)	/	21%	7%	12%	6.7µM*
COc1ccccc1C(=O)OCc1ccc2sc(C)nc2c1	3%	20%	-1%	1%	17µM*
C[C@@H]1[C@H](O)[C@@H](C)/C=C/C=C/C=C/C=C/C=C/C=C/C=C/[C@H](O[C@@H]2O[C@H](C)[C@@H](O)[C@H](N)[C@@H]2O)C[C@@H]2O[C@](O)(C[C@@H](O)C[C@@H](O)[C@H](O)CC[C@@H](O)C[C@@H](O)CC(=O)O[C@H]1C)C[C@H](O)[C@H]2C(=O)O	-5%	/	/	/	/
CC(=O)Nc1cccc(/C(C)=N/NS(=O)(=O)c2ccccc2)c1	20%	-4%	-4%	1%	2%
O=C(N/N=C/c1ccccc1Cl)c1ccc(F)cc1	12%	2.5µM*	2.2µM*	?	2.7µM*
CCCOc1cccc(-c2cc(C(=O)N/N=C/c3ccccn3)c3ccccc3n2)c1	/	-13%	-2%	?	3.8µM*
Cc1ccc2nc(-c3ccc(N)cc3)sc2c1	/	0.22µM*	0.32µM*	?	0.11µM*
COc1ccc(S(=O)(=O)Nc2cccc(-c3ccc(N4CCCCCC4)nn3)c2)cc1OC	/	4%	18%	18%	6µM*
Cc1cc(C(=O)CSc2cccc[n+]2[O-])c(C)n1-c1ccc(OC(F)F)cc1	/	?	?	8%	15µM*
COc1ccc(CCC(=O)N2c3ccccc3CC2C)cc1 (stereo not drawn)	39%	22%	24%	?	?
COCCCN(Cc1ccco1)C(=O)c1cc2c(s1)-c1ccccc1OC2	-18%	/	/	/	?
Cc1ccc(-n2c(C)cc(C(=O)CSc3n[nH]c(N)n3)c2C)cc1	-34%	20%	26%	1%	9.5µM*
O=[N+]([O-])c1ccccc1COc1ccc(Cl)c2cccnc12	/	0.28µM*	0.63µM*	1.6µM*	0.54µM*
COc1cccc(CNC(=O)c2ccc3nc(N4CCCCC4)sc3c2)c1OC	10%	/	/	/	?
CCCOCC(C)OCC(C)O (stereo not drawn)	4%	/	/	/	/
CN=c1scc(-c2ccccc2F)n1/N=C/c1ccc(O)c(O)c1O	0.63µM*	?	?	9%	0.76µM*
COC(=O)C1CCN(C(=O)c2oc3c(Cl)cc(C)cc3c2C)CC1	/	0.63µM*	0.79µM*	?	11µM*
SMILES	SMN2 splice up	Rab9 promoter act	NPC1 prom act	ELG1 genotoxic	FLuc counter
CN(C(=O)Cn1cc(S(=O)(=O)Cc2ccccc2Cl)c2ccccc21)c1ccccc1	/	/	/	/	-2%
Cc1ccc(NC(=O)Cn2c(=O)n(CCCCC(=O)NCCc3ccc(Cl)cc3)c(=O)c3ccccc32)cc1	-4%	/	/	/	1%
CC(=O)c1ccc(S(=O)(=O)Nc2cccc(-c3ccc(N4CCCCCC4)nn3)c2)cc1	/	/	/	/	4.8µM*
Cc1ccc(NC(=O)NCCN2CCCCC2)cc1C	/	0%	-6%	0%	2%
Fc1cccc(/C=N/Nc2ccc3ccccc3n2)c1	2.5µM*	?	1.1µM*	?	0.48µM*
COc1ccc(C(=O)N/N=C(/C)c2cccc(NC(=O)c3ccncc3)c2)cc1OC	/	-2%	2%	-4%	?
Cc1oncc1C(=O)Nc1ccc(C(F)(F)F)cc1	11µM*	1.4µM*	?	?	?
Cc1c(/C=C/C(=O)c2cccs2)cnn1C	-36%	?	?	21µM*	9.5µM*
Oc1nc(Nc2ccc(Cl)cc2Cl)sc1/C=C1\C=Nc2ccccc21	3.2µM*	-6%	1%	-3%	-10%
O=C(Nc1nc2cc3c(cc2s1)OCO3)C1CCCCC1	/	1.3µM*	1.8µM*	?	4.8µM*
COc1cccc(C(=O)NCc2ccc3c(c2)OCO3)c1OC	/	0%	-2%	3%	-2%
Cc1ccc(CNC(=O)c2c(C)oc3nc(C)nc(N4CCOCC4)c23)cc1	/	/	/	/	4%
CCOC(=O)c1[nH]c2ccc(F)cc2c1NC(=O)c1cc(OC)c(OC)c(OC)c1	22µM*	8%	0%	1%	1%
Cc1ccc(SCC(=O)Nc2ccc(N3CCN(C)CC3)c(F)c2)cc1	10%	?	?	?	15µM*
CC(=O)c1ccc(S(=O)(=O)Nc2cccc(-c3ccc(N4CCCC4)nn3)c2)cc1	/	/	/	/	9.5µM*
CCC1CCC(C(=O)NC(C(=O)NCCN(CC(C)C)CC(C)C)C(C)C)CC1 (stereo not drawn)	-1%	/	/	/	2%
Cc1cc(C)nc(SCc2cn3c(C)cccc3n2)n1	/	-2%	1%	0%	-19%
Cc1ccc(C(=O)N(CCN2CCCCC2)CC2CCCN(C3CCCC3)C2)s1 (stereo not drawn)	/	?	22%	16%	?
Nc1nc2c(ncn2C2CC(O)C(CO)O2)c(=O)[nH]1 (stereo not drawn)	8%	/	/	/	/
Nc1nc(CN2CCN(c3ccccc3F)CC2)nc(Nc2ccc3c(c2)OCCO3)n1	-20%	-11%	-1%	-12%	5%
Cc1ccc(NC(=O)Nc2nnc(SCC(=O)Nc3ccc(F)cc3F)s2)cc1	/	/	/	/	1%
O=C1Nc2ccccc2/C1=C/C(=O)c1cccs1	?	15%	-3%	-6%	15µM*
Cc1ccc(CNC(=O)c2cn(C)c3ccc(S(=O)(=O)N4CCC(C)CC4)cc3c2=O)cc1	-2%	/	/	/	-6%
Cc1cc(C(=O)COC(=O)c2ccc[nH]c2=O)c(C)n1-c1ccccc1F	/	0.4µM*	0.32µM*	?	1.5µM*
CC(OC(=O)c1ccc(NC(=O)CC#N)cc1)C(=O)Nc1nc(-c2ccccc2)cs1 (stereo not drawn)	/	16%	11%	23µM*	2%
O=C(Nc1ccc2c(c1)OCCO2)c1cc2sccc2n1Cc1ccc(F)cc1	-30%	28%	13%	-1%	?
CC(C)NC(=O)CSc1nc(-c2ccccc2)cs1	?	2.5µM*	?	17%	19µM*
COc1ccc(CNC(=O)C2COc3ccccc3O2)cc1 (stereo not drawn)	13µM*	?	?	14%	?
CNc1oc(/C=C/c2cc(OC)c(OC)c(OC)c2)nc1C#N	14%	/	/	/	-1%
